This is a sample that favours compounds with a hit; in the whole collection about 2.6% have one here.
Bim-Mcl-1 = human Bim-Mcl-1 interaction inhibition; Q07820; Bead-based flow cytometry, Bim peptide-Mcl-1 binding; inhibition, % at 10 µM; 190,000 compounds, 0.1% hits; in the data active = inhibition above about 40%;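 note: 0% = no compound tracer wells and 100% = peptide blocker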
Target sequence (Q07820 whole entry, looked up): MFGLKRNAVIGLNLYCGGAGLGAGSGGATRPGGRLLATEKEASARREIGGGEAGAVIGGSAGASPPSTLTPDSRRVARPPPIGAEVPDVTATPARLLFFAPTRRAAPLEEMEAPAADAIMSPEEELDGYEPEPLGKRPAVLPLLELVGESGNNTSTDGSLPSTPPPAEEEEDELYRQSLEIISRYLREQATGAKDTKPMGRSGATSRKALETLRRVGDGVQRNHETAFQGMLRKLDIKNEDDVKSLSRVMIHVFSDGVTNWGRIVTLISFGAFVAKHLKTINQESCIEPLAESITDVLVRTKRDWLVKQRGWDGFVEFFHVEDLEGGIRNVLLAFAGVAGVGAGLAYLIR
MCL1-BIM inh = disrupts human MCL1 binding to BIM-BH3 peptide; Q07820; GST-MCL1 / FITC-Bim-BH3 fluorescence polarization; inhibition, % at 10.9 µM; 320,000 compounds, 0.68% hits; AID 2057;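 active = inhibition above the mean inhibition of all tested compounds plus 3 SD, set per campaign, cut at about 40% in these data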;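 note: 0% = DMSO wells and 100% = unlabeled Bim-BH3 peptide control; higher means more loss of mP so more displacement of Bim peptide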
Mcl1-Bid inh = Mcl-1/Bid interaction inhibition. Q07820. TR-FRET Mcl-1/Bid-Dy647 peptide binding, 1536-well. inhibition, % at 21.7 µM. 220,000 compounds, 0.97% hits;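 active = compounds that cut the binding signal by more than half at the single screening dose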;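 note: His-tagged Mcl-1 with europium anti-His antibody binding Bid BH3 peptide; 0% = Mcl-1 plus peptide wells and 100% = peptide-only wells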
eIF4E 4G PPI = eIF4E/eIF4G interaction inhibition in translation initiation; TR-FRET eIF4E-eIF4GI(517-606) binding, 2 h; inhibition, % at 21.7 µM; 220,000 compounds, 0.37% hits; AID 782;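 active = inhibition above about 30%, limit read from the data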;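 note: 0% = full FRET control wells and 100% = background wells lacking eIF4GI fragment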
Mcl1 Noxa PPI = disrupts binding of human Mcl-1 to Noxa peptide | AID 1022 | inhibition, % at 21.7 µM | 220,000 compounds, 1.5% hits | TR-FRET Mcl-1/Noxa peptide binding, 2 h | Q07820;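 active = compounds that cut the protein-peptide binding signal by more than 50% relative to plate controls in a single-dose test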;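 note: His-tagged Mcl-1 with rhodamine Noxa BH3 peptide and terbium anti-His antibody; 0% = Mcl-1 plus Noxa peptide wells and 100% = peptide-only wells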
14-3-3 Bad PPI = disrupts binding of bovine 14-3-3 zeta to phospho-Bad peptide | TR-FRET 14-3-3zeta/Dy647-pBad peptide displacement, 1 h | 220,000 compounds, 0.71% hits | inhibition, % at 21.7 µM | P63103 | AID 781;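 active = inhibition above about 70%, limit read from the data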;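 note: 0% = full 14-3-3 plus peptide FRET controls and 100% = background without 14-3-3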
Target sequence (P63103 whole entry, looked up): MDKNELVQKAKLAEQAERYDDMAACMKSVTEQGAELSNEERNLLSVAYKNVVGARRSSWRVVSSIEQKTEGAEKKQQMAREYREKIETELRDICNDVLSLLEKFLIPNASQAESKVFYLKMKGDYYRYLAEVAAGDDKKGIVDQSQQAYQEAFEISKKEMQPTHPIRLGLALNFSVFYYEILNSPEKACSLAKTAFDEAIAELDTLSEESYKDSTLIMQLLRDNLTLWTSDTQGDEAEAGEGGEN
An asterisk follows results filed as active; · = no result given; [ ] = another dose, or the depositor's remark.

SMILES	Bim-Mcl-1	MCL1-BIM inh	Mcl1-Bid inh	eIF4E 4G PPI	Mcl1 Noxa PPI	14-3-3 Bad PPI
Cc1cc(N2CCOCC2)n2nc(C)c(-c3ccccc3)c2n1	2	5	-83	89*	8	-9
Cn1c(=O)c2c(nc(NCc3ccco3)n2CC(O)COc2ccccc2)n(C)c1=O (configuration not stated)	-5	7	-12	1	81*	8
COc1ccc2c3c(cccc13)OC2=O	·	-1	·	·	·	·
O=C(Nc1ccc(CCC(=O)N2CCCC2)cc1)c1ncn[nH]1	-4	9	96*	-6	22	-9
COc1cc(/C=N/Nc2ccc(F)cc2F)cc(OC)c1O	9	26	-76	5	62*	-22
Cn1c(CNc2nc(-c3ccccc3)cs2)nnc1SCC(=O)N1CCc2ccccc21	51*	3	-18	-31	5	-3
CC(=O)C[C@H](O)CC(=O)[C@H]1OC(=O)CCCCCCCc2ccccc21	·	4	·	·	·	·
CN(CCc1ccccn1)C(=O)CCC1CCCN(C(=O)NC2CCCCC2)C1 (configuration not stated)	57*	-6	-32	4	-1	-2
CCN(CC)S(=O)(=O)c1cc(C(=O)Nc2cc(Cl)ccc2N2CCN(C)CC2)ccc1Cl	-6	3	-4	-22	46	-8
CC(=O)N1CCN(c2ccc(Nc3ncnc4c3oc3ccccc34)cc2)CC1	2	-1	20	1	68*	70
COc1ccccc1OCCn1c(SCC(=O)O)nc2ccccc21	·	11	·	·	·	·
N#C/C(=C\c1ccc(C(=O)O)cc1)c1nc2sc3c(c2c(=O)[nH]1)CCCC3	·	·	13	20	74*	38
Cc1ccc(NC(=O)c2cc3c(=O)oc4ccc(C)cc4c3s2)nc1	·	7	49	-3	-23	78*
COc1ccc(S(=O)(=O)N(Cc2ccco2)Cc2cc3ccccc3[nH]c2=O)cc1	·	0	·	·	·	·
CCn1c(SCC(=O)Nc2ccc(S(=O)(=O)Nc3ccccn3)cc2)nnc1-c1ccncc1	2	-7	15	-4	6	1
C=CCc1c(C)nc(-c2ccccc2)nc1N/N=C/c1ccccc1	-5	-7	2	5	16	3
COc1ccc(CNC(=O)CCS(=O)(=O)c2cc3c(cc2Cl)NC(=O)CO3)cc1	·	6	·	·	·	·
Cc1cc(NS(=O)(=O)c2ccc(Nc3nc(-c4ccc(O)cc4)cs3)cc2)no1	0	15	-39	6	69*	-11
COC(=O)c1ccc2c(=O)n(CCCCCC(=O)NCc3ccc4c(c3)OCO4)c(=O)[nH]c2c1	4	3	56*	-4	-32	61
CCCN1C(=O)/C(=C\c2nc3ccccc3c(=O)[nH]2)c2ccccc21	0	·	51*	8	41	54
O=C(CN1CCN(c2ccccc2O)CC1)Nc1ccc([N+](=O)[O-])cc1Br	-1	8	-3	5	24	-4
CCN(CC)CCCn1c2c(c(SCC(=O)Nc3ccc(OC(F)(F)F)cc3)nc1=O)CCC2	·	2	·	·	·	·
CCOc1ccc(-n2c(-c3ccco3)n[nH]c2=S)cc1	0	-18	-27	34*[fluorescence artefact?]	11	8
CCn1ncc([N+](=O)[O-])c1C(=O)Nc1c(C)nn(Cc2ccc(F)cc2)c1C	-2	5	-3	1	16	3
N#Cc1cc2cc3c(cc2nc1N1CCCCC1)OCCO3	0	6	-7	-1	6	0
SMILES	Bim-Mcl-1	MCL1-BIM inh	Mcl1-Bid inh	eIF4E 4G PPI	Mcl1 Noxa PPI	14-3-3 Bad PPI
NC(=O)c1ccsc1NC(=O)c1ccc(N2CCCC2=O)cc1	0	5	-2	2	55*	-10
CC(C)[n+]1ccn(C2=C([O-])c3ccccc3C(=O)/C2=N\S(=O)(=O)c2ccccc2)c1	·	5	84*	4	-1	-1
COc1ccccc1CNC(=O)CC(NS(=O)(=O)c1ccc(C)cc1)c1ccco1 (configuration not stated)	0	7	92*	2	19	-12
CCc1nc2oc3ccccc3c(=O)c2c(=O)n1-c1ccc(C)cc1	·	20	-19	23	54*	38
O=C(NC1CCCCC1)C(c1ccncc1)N(C(=O)c1csnn1)c1cccc(F)c1 (configuration not stated)	·	-2	·	·	·	·
CCCCCn1c(=O)[nH]c2cc(C(=O)N3CCN(Cc4ccc5c(c4)OCO5)CC3)ccc2c1=O	-2	1	8	44*	8	-3
Cc1csc2ncnc(N3CCN(C(=S)Nc4ccc(F)cc4F)CC3)c12	·	10	90*	3	11	2
Cc1c(C(=O)N/N=C/c2cccnc2)nnn1-c1nonc1N	·	-3	·	·	·	·
CCOc1ccc(N(CC(=O)NC2CCCC2)C(=O)CSc2nnc(COc3ccccc3)o2)cc1	0	8	-38	-13	7	-4
O=C(CSc1nc2ccsc2c(=O)n1Cc1ccccc1)NCC1CCCO1 (configuration not stated)	-5	5	-17	-1	0	-5
COC(=O)C(C(=O)OC)c1ncccc1[N+](=O)[O-]	·	0	-10	6	7	85*
CCOC(=O)N1CCC(N2CCN(S(=O)(=O)c3ccc(Cl)cc3)CC2)CC1	2	-5	55*	1	23	36
Cc1cccc(COC(=O)C(Cc2ccccc2)NC(N)=O)c1 (configuration not stated)	·	-5	·	·	·	·
CCCCC1=CC2=C(c3ccco3)C(=O)C(C)(OC(=O)c3ccc(OC)cc3)C(=O)C2=CN1C1CC1 (configuration not stated)	·	40*	-144	-5	2	-5
O=C(C1CC(=O)N(c2ccccc2)C1)N1CCN(c2ccccc2)CC1 (configuration not stated)	·	2	·	·	·	·
CCCCc1c(C)nc2c(OC)cccc2c1SCCC(=O)O	0	8	6	-3	52*	-9
COc1ccc(-c2cc(C(=O)O)c3c(C)nn(-c4ccccn4)c3n2)cc1	5	-2	6	2	12	-4
COc1ccccc1C(=O)N1CCC(N2CCN(c3ccccc3)CC2)CC1	·	3	56*	6	-68	48
O=c1c(O)c(-c2cccs2)oc2ccccc12	-1	-2	-78	-14	-78	6
Cc1ccc(C(=O)NNC2=Nc3cccc4cccc2c34)cc1	-5	0	20	0	67*	-2
O=C(O)CC12CSc3[nH]c(=O)sc3C1c1ccccc1OC2=O (configuration not stated)	0	7	66*	7	-4	62

Source: PubChem (several laboratories)
